PLK1 PBD block – blocks phosphopeptide binding to human PLK1 polo-box domain; 360,000 compounds, 2.8% hits; AID 720504; Plk1 PBD binding of FITC phosphopeptide, fluorescence polarization; Potency, µM, for inactives: max response, negative = inhibition, hits mostly inhibitors; note: series mostly up to about 57 µM; nearly all actives have a fitted effect of over 65% in size
ALOX12 inh – ALOX12 (human) lipoxygenase inhibition; Potency, µM (series often up to 108 µM), inactives show at the top dose activity change, negative = inhibition, usual class: inhibitors; purified 12hLO, xylenol orange hydroperoxide absorbance; AID 1671190; P18054; 580,000 compounds, 1.1% hits
Target sequence (P18054 whole entry, looked up): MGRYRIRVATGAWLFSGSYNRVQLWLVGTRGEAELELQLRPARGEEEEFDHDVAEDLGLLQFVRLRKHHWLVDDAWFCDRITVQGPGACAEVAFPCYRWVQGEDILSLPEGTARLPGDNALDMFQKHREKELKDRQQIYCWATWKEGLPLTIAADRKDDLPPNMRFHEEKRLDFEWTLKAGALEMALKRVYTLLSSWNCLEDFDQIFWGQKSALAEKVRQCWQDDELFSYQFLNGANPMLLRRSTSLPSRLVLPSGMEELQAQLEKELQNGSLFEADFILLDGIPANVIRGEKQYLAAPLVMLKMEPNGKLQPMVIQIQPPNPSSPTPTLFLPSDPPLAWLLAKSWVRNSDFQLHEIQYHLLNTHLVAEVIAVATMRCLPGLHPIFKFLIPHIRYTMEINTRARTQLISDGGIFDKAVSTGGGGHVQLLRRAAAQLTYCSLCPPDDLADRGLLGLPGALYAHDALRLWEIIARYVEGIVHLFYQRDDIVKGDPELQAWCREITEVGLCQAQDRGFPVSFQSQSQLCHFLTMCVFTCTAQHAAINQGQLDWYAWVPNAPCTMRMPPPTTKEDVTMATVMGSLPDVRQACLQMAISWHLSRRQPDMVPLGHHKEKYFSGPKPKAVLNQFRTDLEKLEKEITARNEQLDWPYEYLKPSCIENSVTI
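Purified human 12hLO at 150 nM in 25 mM Hepes, 0.01% Triton X-100, pH 7.0, preincubated 15 min at room temperature with compound. Reaction started with 40 uM arachidonic acid, 30 min at room temperature. Hydroperoxide measured by Fe-xylenol orange, 573/405 nm absorbance ratio.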
KAT2A inh – inhibitors of human GCN5L2 histone acetyltransferase; Q92830; GCN5L2 HAT assay, ThioGlo1 CoA-SH fluorescence; Potency, µM (highest dose often 58.9 µM), inactives show at the top dose activity change, negative = inhibition, actives largely listed as inhibitors; 390,000 compounds, 0.21% hits
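Titration-based screen in which CoA formation is detected via maleimide probe ThioGlo1 (50uM) turning fluorescent on thiol reaction; substrates H3(1-25) 75uM and acetyl-CoA 70uM, GCN5L2 20nM, 20 min incubation at room temperature.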
VDR inhibitor – blocks the human vitamin D receptor | VDR-SRC2-3 peptide fluorescence polarization, 2 h | Potency, µM, for the others: max response, negative = inhibition, actives largely listed as inhibitors | 400,000 compounds, 0.93% hits | AID 504847
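After 23 nl compound addition and a short centrifugation, plates sat for 2 hours at ambient temperature; polarization of fluorescence then indicated loss of VDR binding to peptide SRC2-3.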
* = called active by the depositor; u = inconclusive; x = no result given; [ ] = dose if it differs, or a comment. An excerpt weighted towards active compounds, which were near 3% of everything screened. Calls come from the whole dose curve; as a rule, active = well fitted curve in the direction sought with a large enough effect; inconclusive = small, poorly fitted or top-dose-only effect, or another doubt; inactive = no such curve, though single readings can be large; an effect the other way counts as inactive or inconclusive. % is set by controls: 0 for no effect and ±100 for the full control effect; potency is the fitted concentration of half-maximal effect.

SMILES | PLK1 PBD block | ALOX12 inh | KAT2A inh | VDR inhibitor
Cc1nn(-c2nncc(-c3ccccc3)n2)c2c1C(c1cccc(O)c1)CC(=O)N2 (stereo not drawn) | x | 6% | x | x
Cc1ccc2c(C)nc(Nc3nccc(C)n3)nc2c1 | x | 7% | x | x
COc1ccc(CCNC(=O)CCNC(=O)c2ccc(Br)cc2)cc1OC | -8% | -6% | -6% | -13%
COc1cccc(/C=N/n2c(C3CCCCC3)n[nH]c2=S)c1O | -7% | 20µM* | 0% | 7%
Nc1ncc(Br)cc1S(=O)(=O)NCCC(=O)NC1CCCCC1 | 27µM* | -5% | -3% | -25%
CC(c1ccccc1)N1C(=O)c2ccc(C(=O)Nc3ccccc3C(=O)O)cc2C1=O (stereo not drawn) | 24µM* | u | u | -20%
O=C(O)c1ccc(/C=C2\SC(=S)N(Nc3ccccc3)C2=O)cc1 | 21µM* | -21% | -13% | u
CCNC(=O)C1CCN(S(=O)(=O)c2ccc(F)cc2)CC1 | 21µM* | 0% | -4% | u
COc1cc(/C=N/NC(=O)CC#N)cc(Br)c1O | 11µM* | 28% | -7% | u
S=c1[nH]nc(-c2ccco2)n1Cc1ccccc1 | -10% | u | 7% | 3%
C=CSc1sc(Cl)c(N2CCOCC2)c1[N+](=O)[O-] | -15% | -11% | -10% | -1%
O=C(NC12CC3CC(CC(C3)C1)C2)c1ccc(Cl)c([N+](=O)[O-])c1 | x | -3% | x | x
CCCCS(=O)(=O)c1oc(-c2cccs2)nc1S(=O)(=O)c1ccc(F)cc1 | x | -14% | -12% | 10µM*
CCC(C(=O)Nc1ccccc1Cl)n1nc(C)c2c(C)n(-c3ccccc3)nc2c1=O (stereo not drawn) | 21µM* | 9% | -5% | -10%
COc1cc(/C=C(\C#N)C(=O)NC2CCCCC2C)ccc1OS(=O)(=O)c1ccc(C)cc1 (stereo not drawn) | -13% | -1% | -13% | 79µM*
CC(=O)c1ccc(NC(=O)Cn2cnc(S(=O)(=O)N3CCC(C)CC3)c2)cc1 | 30µM* | -9% | -3% | -17%
CCNc1c(NC(=O)c2ccccc2OC)c(=O)oc2ccccc12 | x | -3% | x | x
CC(C)c1ccc2oc(=O)cc(CN3CCC(C(N)=O)CC3)c2c1 | x | 2% | x | x
Cc1ccccc1NC(=O)Nc1ccccc1C(N)=O | 27µM* | -2% | -12% | -25%
CCOC(=O)c1sc(N)nc1C(C)C | u | 6% | u | 4%
CC(C)c1nnc2ccc(N3CCCCCC3)nn12 | x | -8% | x | x
C/C(Cc1ccccc1)=N\NC(=O)CNC(=O)c1ccccc1 | -9% | 5% | -13% | 13%
O=C(CCC1CCCN(C(=O)C2=CCCC2)C1)N1CCN(c2ccccn2)CC1 (stereo not drawn) | -27% | -11% | -7% | -22%
Cc1cc(C(=O)N/N=C/c2cc(Br)cc(Br)c2OC(=O)c2cccc(F)c2)n[nH]1 | -13% | -9% | -6% | 4%
O=C(O)CCn1ncc2cc(OCC3CCN(C(=O)CC4CC4)CC3)ccc21 | x | -17%[176 µM] | x | x
SMILES | PLK1 PBD block | ALOX12 inh | KAT2A inh | VDR inhibitor
O=C(c1cc(-c2ccc(Br)cc2)on1)N1CCc2ccccc2C1 | 34µM* | 6% | -19% | u
O=C(Nc1ccc2nc(SCc3cccc4ccccc34)sc2c1)c1ccc(Cl)cc1 | x | 28µM* | x | x
C/C(=N\NC(=O)c1ccc([N+](=O)[O-])cc1)c1c(O)cc(C)oc1=O | 24µM* | -4% | -8% | -18%
O=c1[nH][nH]c2c1[C@@H](c1ccc(F)cc1)O[C@H](CCc1ccccc1)C2 | -15% | 2% | x | x
COC(=O)CCC(=O)OC1(C)C(=O)C2=CN(C3CC3)C(c3ccc(OC)cc3)=CC2=C(Br)C1=O (stereo not drawn) | 27µM* | u | x | u
CC(C)(C)NC(=S)Nc1ccc(Nc2ccccc2)cc1 | 30µM* | -38% | -8% | -24%
Cc1ccc2[nH]c(C(=O)NCCc3ccccc3)cc2c1 | x | -4% | x | x
CCOc1cc(C(=O)N2N=C(C)CC2(O)C(F)(F)F)ccc1OC(F)F (stereo not drawn) | x | 25% | x | x
O=C(NCCc1noc(-c2ccncc2)n1)c1ccccc1 | x | 8.9µM* | x | x
CCCN(CCOC)Cc1ccc(C#N)cc1 | x | 0% | x | x
NS(=O)(=O)c1ccc(N/N=C/c2ccc(O)c(O)c2O)c([N+](=O)[O-])c1 | 3µM* | u | u | u
CCCCn1c(SCC(=O)Nc2ccc3c(c2)CCC3)nc2ccccc2c1=O | 30µM* | -5% | 0% | -2%
COc1ccccc1NC(=O)CC(=O)c1ccccc1 | 30µM* | 10% | -19% | u
CC(C)Oc1ccc(Cc2cnc(=S)[nH]c2N)cc1 | u | 35µM* | -8% | -27%
O=c1[nH]c2ccc(-c3csc(NC4CCCC4)n3)cc2o1 | x | 6.3µM* | x | x
N#CC1=C(N)n2c(s/c(=C\c3cccs3)c2=O)=C(C#N)C1c1cccs1 (stereo not drawn) | -20% | u | -19% | 9%
COc1ccccc1Nc1ccc([N+](=O)[O-])cc1N | 27µM* | -13% | -6% | -12%
O=C(CCN1CCCC1Cc1ccccc1)c1ccc2c(c1)OCCO2 (stereo not drawn) | 21µM* | 12% | x | 35µM*
CN(CCOc1ccc(Br)cc1)C(=O)c1cc(=O)[nH]c2ccccc12 | x | 9% | x | x
S=c1[nH]nc(-c2ccccn2)n1/N=C/c1cccc2ccccc12 | 27µM* | 5.6µM* | -7% | -5%
O=C(c1ccncc1)N1CCC[C@@]2(CCN(c3cccc(-c4ccccc4)c3)C2)C1 | x | -13%[57.4 µM] | -3% | 40µM*
COc1cc(/C=C2\SC(=O)NC2=O)ccc1Oc1ccc([N+](=O)[O-])cc1[N+](=O)[O-] | 21µM* | u | -26% | u
CCCCCC#CCC#CCC#CCC#CCCCC(=O)O | x | u | 2.2µM* | x
O=C(NC1CCCCC1)Oc1cc2oc(=O)sc2cc1Br | 2.1µM* | u | -4% | 45µM*
COc1cccc(-c2n[nH]c3c2CC(=O)N(Cc2ccccc2)C3)c1 | x | 9%[176 µM] | x | x
SMILES | PLK1 PBD block | ALOX12 inh | KAT2A inh | VDR inhibitor
NNc1ccc(Cc2ccc(NN)cc2)cc1 | x | 20µM* | x | x
CCn1c(CC(=O)Nc2ccc(F)cc2)nnc1SCC(=O)N1CCOCC1 | 30µM* | 0% | -14% | 19%
CCOc1ccc2c(c1)cc(C(=O)Nc1ccccc1OCC)n2C | x | 19% | x | x
CCOc1cc(NC(=S)NCC2CCCO2)c(OCC)cc1NC(=O)CC (stereo not drawn) | -3% | -21% | -1% | 3%
O=[N+]([O-])c1cc([N+](=O)[O-])c(Oc2ccc(F)cc2)cc1NN1CCCCC1 | -3% | -8% | 0% | -4%
CCCCCNC(=O)c1ccc2c(=O)[nH]c3c(C(=O)NCC4CCCO4)sc(=S)n3c2c1 (stereo not drawn) | 27µM* | -25% | 1% | -8%

Source: PubChem (National Center for Advancing Translational Sciences (NCATS))
